In the supplement of paper PMC10849652:
About 7,900 targets were measured; listed, in parts, are those with a hit and a random draw of the rest. About 0.6% of all pairs of compound and target were hits.

Assays:
Assay in all cases: log2 fold change, soluble protein after heating vs DMSO (PISA); higher = thermal stabilisation; K562 cells, 10 uM, 30 min; active = over 0.2 and 3.5 SD of the protein, either way, in both replicates (recomputed)
[1] = compound: C1=CC=C(C=C1)[C@H](COC2=CC3=C(C=C2)NC(=O)N3)NC(=O)C4=CC=CN(C4=O)CC5=CC(=C(C=C5)F)F
Method in brief: (§1)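 For each measurement, 10 μM compound was applied for 30 min to K562 cells at 2×10^6 cells/mL. Aliquots were heated for 3 min across 48°C-58°C, pooled, and extracted in PBS with 0.5% NP-40 at 4°C; the supernatant after 21,000xg for 90 min was soluble protein. This was quantified by TMTpro 16plex LC-MS/MS with channel sums equalised, and thermal stability was reported relative to control samples from duplicates, on a log2 fold-change scale.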

[2] = compound: CC1=C(SC2=C1C(=N[C@H](C3=NN=C(N32)C)CC(=O)N)C4=CC=C(C=C4)Cl)C
Method in brief: as §1

[3] = compound: CC1=C2C(=CC=C1)N=C(N(C2=O)C3=CC=CC=C3C)CN4C=NC5=C(N=CN=C54)N
Method in brief: as §1

[4] = compound: Cc1sc2c(c1C)C(c1ccc(Cl)cc1)=N[C@@H](CC(=O)OC(C)(C)C)c1nnc(C)n1-2
Method in brief: as §1

[5] = compound: c1ccc([C@@H]2C[C@H]2NC2CCNCC2)cc1
Method in brief: as §1

Measured: log2 fold change

MRPS27 isoform 2 (UniProt Q92552)
inactive: [1] -0.063 | [2] 0.04 | [3] 0.01 | [4] 0.035 | [5] -0.059

NASP (UniProt P49321)
inactive: [1] -0.009 | [2] 0.049 | [3] 0.054 | [4] -0.022 | [5] 0.013

OXR1 (UniProt Q8N573)
Chain of UniProt Q8N573 (Q8N573 whole entry, looked up): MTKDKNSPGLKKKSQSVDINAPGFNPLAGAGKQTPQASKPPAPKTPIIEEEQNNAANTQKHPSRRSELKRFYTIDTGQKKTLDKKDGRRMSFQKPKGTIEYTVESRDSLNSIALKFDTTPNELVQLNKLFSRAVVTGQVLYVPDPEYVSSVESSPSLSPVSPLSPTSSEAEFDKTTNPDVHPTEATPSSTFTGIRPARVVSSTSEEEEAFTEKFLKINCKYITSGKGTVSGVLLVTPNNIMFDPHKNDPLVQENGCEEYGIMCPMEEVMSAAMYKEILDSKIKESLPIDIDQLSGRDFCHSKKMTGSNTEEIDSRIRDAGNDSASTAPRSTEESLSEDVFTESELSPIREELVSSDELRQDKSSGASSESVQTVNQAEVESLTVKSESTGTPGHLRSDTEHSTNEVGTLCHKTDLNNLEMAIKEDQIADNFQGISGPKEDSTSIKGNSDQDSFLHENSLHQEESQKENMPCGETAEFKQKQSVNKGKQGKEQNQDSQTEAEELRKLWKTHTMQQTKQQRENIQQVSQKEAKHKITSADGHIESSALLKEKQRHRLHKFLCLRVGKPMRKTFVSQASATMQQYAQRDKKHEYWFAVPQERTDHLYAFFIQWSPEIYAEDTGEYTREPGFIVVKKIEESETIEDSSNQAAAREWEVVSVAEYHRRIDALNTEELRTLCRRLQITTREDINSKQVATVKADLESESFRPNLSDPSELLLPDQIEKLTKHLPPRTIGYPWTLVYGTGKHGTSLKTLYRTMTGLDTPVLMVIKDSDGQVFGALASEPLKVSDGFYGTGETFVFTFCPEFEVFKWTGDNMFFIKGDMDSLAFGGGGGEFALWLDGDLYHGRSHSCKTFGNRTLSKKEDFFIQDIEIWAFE
inactive: [1] -0.021 | [2] 0.026 | [3] 0.039 | [4] -0.041 | [5] -0.069

NT5DC1 (UniProt Q5TFE4)
inactive: [1] -0.036 | [2] 0.075 | [3] 0.006 | [4] 0.021 | [5] 0.011

NCL (UniProt P19338)
inactive: [1] 0.158 | [2] -0.365 | [3] -0.299 | [4] 0.227 | [5] 0

NRDC isoform 2 (UniProt O43847)
inactive: [1] -0.058 | [2] 0.04 | [3] 0.037 | [4] -0.023 | [5] 0

NDFIP1 (UniProt Q9BT67)
inactive: [1] 0.035 | [2] -0.162 | [3] -0.076 | [4] -0.111 | [5] 0.052

NOL11 (UniProt Q9H8H0)
inactive: [1] 0.007 | [2] 0 | [3] -0.008 | [4] -0.014 | [5] 0.025

NARS2 (UniProt Q96I59)
Chain of UniProt Q96I59 (Q96I59 whole entry, looked up): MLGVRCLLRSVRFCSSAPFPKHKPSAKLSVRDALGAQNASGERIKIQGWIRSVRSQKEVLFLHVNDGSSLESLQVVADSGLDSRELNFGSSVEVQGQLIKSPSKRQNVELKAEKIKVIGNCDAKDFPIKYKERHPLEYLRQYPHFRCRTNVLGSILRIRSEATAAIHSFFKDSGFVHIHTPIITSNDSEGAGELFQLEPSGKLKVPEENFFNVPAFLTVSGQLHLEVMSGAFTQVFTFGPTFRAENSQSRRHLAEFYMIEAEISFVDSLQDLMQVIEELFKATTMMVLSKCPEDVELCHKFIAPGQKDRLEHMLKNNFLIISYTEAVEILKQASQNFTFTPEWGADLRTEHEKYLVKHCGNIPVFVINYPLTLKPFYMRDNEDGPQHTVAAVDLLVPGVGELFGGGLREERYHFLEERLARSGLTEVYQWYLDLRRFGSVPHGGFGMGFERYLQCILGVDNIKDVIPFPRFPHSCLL
inactive: [1] 0 | [2] 0.057 | [3] 0.059 | [4] 0 | [5] -0.027

MIS12 (UniProt Q9H081)
inactive: [1] -0.02 | [2] 0.013 | [3] 0.064 | [4] -0.117 | [5] -0.022

NNT (UniProt Q13423)
inactive: [1] -0.014 | [2] 0.091 | [3] 0.044 | [4] -0.028 | [5] 0

PACS1 (UniProt Q6VY07)
inactive: [1] -0.02 | [2] 0.042 | [3] 0.033 | [4] 0.002 | [5] -0.014

MKNK1 (UniProt Q9BUB5)
inactive: [1] -0.056 | [2] 0.039 | [3] 0.065 | [4] 0.03 | [5] -0.009

MKRN2 (UniProt Q9H000)
inactive: [1] 0.029 | [2] 0.046 | [3] 0.143 | [4] 0.122 | [5] -0.017

MRPS12 (UniProt O15235)
inactive: [1] 0.019 | [2] -0.121 | [3] -0.176 | [4] 0.093 | [5] 0.061

NA isoform 3 (UniProt Q4G0T1)
inactive: [1] 0.161 | [2] -0.017 | [3] 0.026 | [4] 0.024 | [5] -0.126

NAA38 isoform 2 (UniProt Q9BRA0)
inactive: [1] 0.038 | [2] 0.057 | [3] -0.013 | [4] -0.029 | [5] -0.124

NOS1AP (UniProt O75052)
inactive: [1] -0.109 | [2] 0.025 | [3] 0.362 | [4] -0.141 | [5] -0.178

NECTIN2 (UniProt Q92692)
Chain of UniProt Q92692 (Q92692 whole entry, looked up): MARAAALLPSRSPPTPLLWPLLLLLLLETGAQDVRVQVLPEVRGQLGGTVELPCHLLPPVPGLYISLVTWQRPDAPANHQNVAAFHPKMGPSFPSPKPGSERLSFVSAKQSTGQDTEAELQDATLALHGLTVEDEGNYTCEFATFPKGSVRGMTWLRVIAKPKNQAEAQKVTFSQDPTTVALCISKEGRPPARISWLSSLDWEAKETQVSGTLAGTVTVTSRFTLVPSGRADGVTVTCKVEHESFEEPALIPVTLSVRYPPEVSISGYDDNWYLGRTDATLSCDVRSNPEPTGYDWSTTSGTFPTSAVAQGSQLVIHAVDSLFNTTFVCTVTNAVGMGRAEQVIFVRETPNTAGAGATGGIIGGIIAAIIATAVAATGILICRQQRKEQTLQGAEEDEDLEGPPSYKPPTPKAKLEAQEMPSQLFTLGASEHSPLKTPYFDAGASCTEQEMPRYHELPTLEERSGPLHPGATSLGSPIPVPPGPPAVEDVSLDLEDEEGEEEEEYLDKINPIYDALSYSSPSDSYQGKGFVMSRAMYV
inactive: [1] 0.017 | [2] 0.031 | [3] -0.019 | [4] -0.009 | [5] -0.012

NUP107 (UniProt P57740)
inactive: [1] -0.02 | [2] -0.043 | [3] 0.051 | [4] 0.052 | [5] 0.025

NAPG (UniProt Q99747)
inactive: [1] -0.036 | [2] 0.044 | [3] 0.073 | [4] -0.023 | [5] -0.077

NTMT1 (UniProt Q9BV86)
Chain of UniProt Q9BV86 (Q9BV86 whole entry, looked up): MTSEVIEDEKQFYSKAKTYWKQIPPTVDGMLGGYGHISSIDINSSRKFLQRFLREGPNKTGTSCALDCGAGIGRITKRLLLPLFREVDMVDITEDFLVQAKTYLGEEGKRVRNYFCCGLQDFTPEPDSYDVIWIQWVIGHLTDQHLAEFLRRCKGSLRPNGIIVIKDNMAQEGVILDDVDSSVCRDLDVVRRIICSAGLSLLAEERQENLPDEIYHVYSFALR
inactive: [1] 0.001 | [2] 0.034 | [3] 0.079 | [4] -0.118 | [5] -0.049

NR2C2AP isoform 2 (UniProt Q86WQ0)
inactive: [1] -0.016 | [2] 0.043 | [3] 0.081 | [4] -0.067 | [5] 0.032

OTUD4 (UniProt Q01804)
Chain of UniProt Q01804 (Q01804 whole entry, looked up): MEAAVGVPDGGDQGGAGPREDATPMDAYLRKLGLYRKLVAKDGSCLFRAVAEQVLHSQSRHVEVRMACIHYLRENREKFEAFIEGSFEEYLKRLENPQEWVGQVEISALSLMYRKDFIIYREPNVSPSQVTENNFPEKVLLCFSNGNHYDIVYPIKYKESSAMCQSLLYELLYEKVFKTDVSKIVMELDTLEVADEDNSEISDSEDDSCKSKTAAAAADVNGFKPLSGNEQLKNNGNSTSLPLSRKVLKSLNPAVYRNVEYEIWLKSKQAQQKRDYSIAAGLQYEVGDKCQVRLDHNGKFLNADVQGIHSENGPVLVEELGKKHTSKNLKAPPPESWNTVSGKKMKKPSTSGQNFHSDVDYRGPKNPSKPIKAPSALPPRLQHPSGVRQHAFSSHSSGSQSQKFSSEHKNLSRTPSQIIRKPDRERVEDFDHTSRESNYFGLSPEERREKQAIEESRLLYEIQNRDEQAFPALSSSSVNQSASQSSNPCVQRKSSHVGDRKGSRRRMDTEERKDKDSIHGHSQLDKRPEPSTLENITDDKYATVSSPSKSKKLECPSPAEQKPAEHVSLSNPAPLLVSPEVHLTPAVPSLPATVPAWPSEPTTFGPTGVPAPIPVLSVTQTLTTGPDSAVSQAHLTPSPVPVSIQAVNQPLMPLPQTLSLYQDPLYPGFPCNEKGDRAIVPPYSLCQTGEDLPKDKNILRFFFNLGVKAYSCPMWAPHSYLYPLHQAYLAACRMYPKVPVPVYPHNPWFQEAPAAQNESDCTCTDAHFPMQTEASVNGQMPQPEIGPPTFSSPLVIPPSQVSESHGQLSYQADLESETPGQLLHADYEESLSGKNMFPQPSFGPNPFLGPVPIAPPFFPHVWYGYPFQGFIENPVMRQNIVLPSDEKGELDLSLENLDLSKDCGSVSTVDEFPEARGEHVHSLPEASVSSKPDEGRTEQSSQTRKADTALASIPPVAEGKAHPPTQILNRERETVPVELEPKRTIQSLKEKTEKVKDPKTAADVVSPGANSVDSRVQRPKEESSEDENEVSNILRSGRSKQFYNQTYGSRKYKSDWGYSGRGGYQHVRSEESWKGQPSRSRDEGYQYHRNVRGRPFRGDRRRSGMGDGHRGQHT
inactive: [1] 0.033 | [2] -0.034 | [3] -0.05 | [4] 0.111 | [5] 0.011

MRFAP1 (UniProt Q9Y605)
Chain of UniProt Q9Y605 (Q9Y605 whole entry, looked up): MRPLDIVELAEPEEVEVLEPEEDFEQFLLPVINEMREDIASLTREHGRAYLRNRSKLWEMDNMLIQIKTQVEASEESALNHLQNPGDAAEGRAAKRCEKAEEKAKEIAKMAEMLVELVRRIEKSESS
inactive: [1] 0.009 | [2] 0.109 | [3] -0.043 | [4] 0.031 | [5] -0.017

NDUFA4 (UniProt O00483)
Chain of UniProt O00483 (O00483 whole entry, looked up): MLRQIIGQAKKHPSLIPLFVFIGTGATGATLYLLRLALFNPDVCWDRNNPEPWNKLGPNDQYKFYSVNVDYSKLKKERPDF
inactive: [1] 0 | [2] 0.005 | [3] 0.014 | [4] -0.031 | [5] 0.046

MRPL34 (UniProt Q9BQ48)
inactive: [1] 0 | [2] -0.154 | [3] -0.073 | [4] 0.058 | [5] -0.051

MRPS10 (UniProt P82664)
inactive: [1] -0.019 | [2] -0.102 | [3] 0.065 | [4] 0.132 | [5] 0.025

NISCH (UniProt Q9Y2I1)
inactive: [1] 0.044 | [2] -0.02 | [3] 0.036 | [4] 0.044 | [5] -0.044

NFYB (UniProt P25208)
inactive: [1] -0.015 | [2] -0.119 | [3] -0.165 | [4] -0.048 | [5] 0.057

NPC1L1 (UniProt Q9UHC9)
Chain of UniProt Q9UHC9 (Q9UHC9 whole entry, looked up): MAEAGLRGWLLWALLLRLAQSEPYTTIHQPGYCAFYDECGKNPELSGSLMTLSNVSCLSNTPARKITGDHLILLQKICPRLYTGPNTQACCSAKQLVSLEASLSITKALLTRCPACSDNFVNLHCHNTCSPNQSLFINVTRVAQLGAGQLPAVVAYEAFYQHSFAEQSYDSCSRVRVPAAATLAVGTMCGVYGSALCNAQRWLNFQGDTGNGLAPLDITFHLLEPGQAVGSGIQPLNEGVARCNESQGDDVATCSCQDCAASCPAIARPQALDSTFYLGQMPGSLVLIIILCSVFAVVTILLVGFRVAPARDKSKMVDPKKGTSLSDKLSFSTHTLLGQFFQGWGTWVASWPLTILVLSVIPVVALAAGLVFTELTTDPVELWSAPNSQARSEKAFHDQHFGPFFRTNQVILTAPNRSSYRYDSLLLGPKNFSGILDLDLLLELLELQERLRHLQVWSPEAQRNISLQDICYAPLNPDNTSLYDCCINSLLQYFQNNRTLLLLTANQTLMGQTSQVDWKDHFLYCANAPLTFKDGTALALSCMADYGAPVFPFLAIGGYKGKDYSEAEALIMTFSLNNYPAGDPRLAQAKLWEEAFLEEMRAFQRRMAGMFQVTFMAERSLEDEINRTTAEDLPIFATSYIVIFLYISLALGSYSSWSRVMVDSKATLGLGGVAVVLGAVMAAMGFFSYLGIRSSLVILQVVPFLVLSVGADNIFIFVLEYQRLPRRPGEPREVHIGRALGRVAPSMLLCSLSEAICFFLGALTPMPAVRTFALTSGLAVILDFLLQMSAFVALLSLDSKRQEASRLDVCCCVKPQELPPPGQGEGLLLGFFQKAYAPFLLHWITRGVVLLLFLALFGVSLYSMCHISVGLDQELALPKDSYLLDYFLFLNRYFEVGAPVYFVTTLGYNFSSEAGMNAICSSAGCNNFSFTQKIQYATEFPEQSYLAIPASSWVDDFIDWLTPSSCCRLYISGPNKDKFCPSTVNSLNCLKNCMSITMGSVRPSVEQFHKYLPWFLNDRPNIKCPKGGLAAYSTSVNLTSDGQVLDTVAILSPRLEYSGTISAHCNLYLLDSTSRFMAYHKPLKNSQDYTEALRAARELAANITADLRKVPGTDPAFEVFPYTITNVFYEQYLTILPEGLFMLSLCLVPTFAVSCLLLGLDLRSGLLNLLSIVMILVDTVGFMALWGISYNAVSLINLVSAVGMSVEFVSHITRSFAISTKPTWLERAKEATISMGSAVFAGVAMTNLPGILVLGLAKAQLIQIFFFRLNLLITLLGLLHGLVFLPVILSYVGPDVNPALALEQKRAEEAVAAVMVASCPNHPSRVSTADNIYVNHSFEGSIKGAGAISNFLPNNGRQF
inactive: [1] 0.183 | [2] 0.063 | [3] 0.024 | [4] 0.007 | [5] 0.047

NUDT21 (UniProt O43809)
Chain of UniProt O43809 (O43809 whole entry, looked up): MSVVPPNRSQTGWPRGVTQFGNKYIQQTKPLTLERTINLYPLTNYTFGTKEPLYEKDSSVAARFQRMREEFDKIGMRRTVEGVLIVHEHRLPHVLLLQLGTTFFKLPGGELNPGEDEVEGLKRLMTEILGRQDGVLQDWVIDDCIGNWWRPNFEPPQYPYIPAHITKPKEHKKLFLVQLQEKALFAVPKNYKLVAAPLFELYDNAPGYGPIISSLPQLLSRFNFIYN
inactive: [1] 0.013 | [2] 0.021 | [3] 0.011 | [4] -0.01 | [5] 0.001

NUMA1 (UniProt Q14980)
inactive: [1] 0.027 | [2] -0.05 | [3] -0.009 | [4] 0.022 | [5] 0.014

MRPS25 (UniProt P82663)
inactive: [1] -0.002 | [2] -0.05 | [3] -0.067 | [4] 0.059 | [5] 0.014

NA, A0A096LPI6
inactive: [1] 0.055 | [2] -0.023 | [3] -0.001 | [4] 0.017 | [5] 0.023

NDUFA12 (UniProt Q9UI09)
inactive: [1] -0.046 | [2] 0.126 | [3] 0.145 | [4] -0.086 | [5] -0.051

NOLC1 isoform 2 (UniProt Q14978)
inactive: [1] 0 | [2] -0.029 | [3] 0.002 | [4] -0.012 | [5] 0.108

NUDT1 (UniProt P36639)
inactive: [1] 0.556 | [2] -0.043 | [3] 0.048 | [4] -0.137 | [5] 0.038
